Data on 14 sequences can be found in PMC5700166.

This assay deals with T1, GST-Nv-NF-kB (Ser allele) (Nematostella vectensis, UniProt A7UNT2 2-411).
T1 sequence: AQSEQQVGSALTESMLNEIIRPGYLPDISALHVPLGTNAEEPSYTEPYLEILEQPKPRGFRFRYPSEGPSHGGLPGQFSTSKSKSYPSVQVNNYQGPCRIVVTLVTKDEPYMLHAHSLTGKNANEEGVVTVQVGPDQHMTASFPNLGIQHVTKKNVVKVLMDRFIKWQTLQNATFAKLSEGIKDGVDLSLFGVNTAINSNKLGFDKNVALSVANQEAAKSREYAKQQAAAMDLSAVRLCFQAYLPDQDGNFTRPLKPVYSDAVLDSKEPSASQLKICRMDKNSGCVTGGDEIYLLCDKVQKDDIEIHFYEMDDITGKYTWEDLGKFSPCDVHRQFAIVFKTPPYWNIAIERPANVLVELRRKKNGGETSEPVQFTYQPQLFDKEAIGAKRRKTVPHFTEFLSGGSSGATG
Nature of the assay: protein-binding microarray (PBM); PBM: ~300 nM protein, 6 mM HEPES pH 7.8, 80 mM KCl, 0.5 mM EDTA, 0.5 mM EGTA, 6% glycerol, 35 ng/ul poly-dIdC, 1% milk, 1 h, room temperature; Ap Aiptasia and Nv Nematostella (sea anemones) / Co Capsaspora / Aq Amphimedon (sponge) / Dm Drosophila / Hu human; RHD is the Rel homology domain; high values mean tight binding. The following applies: dsDNA, one strand shown.
The sequence “CCGATTAACATCAACTCCCCCCCTGATGTTAATCGGGTCTTGATTCGCTTGACGCTGCTG” yielded a binding signal of 4.48 z-score.
As for “CCGATTAACATCAGGGGGAGCACTGATGTTAATCGGGTCTTGATTCGCTTGACGCTGCTG”, the binding signal worked out at 4.71 z-score.
Take “CCGATTAACATCACCAAACCCCCTGATGTTAATCGGGTCTTGATTCGCTTGACGCTGCTG”: the binding signal is 6.38 z-score.
The figure for “CCGATTAACATCAGGGGATATACTGATGTTAATCGGGTCTTGATTCGCTTGACGCTGCTG” is 5.69 z-score; for “CCGATTAACATCAAACATCCCCCTGATGTTAATCGGGTCTTGATTCGCTTGACGCTGCTG” it is 6.41 z-score; for “CCGATTAACATCAGGGGGGGACATGATGTTAATCGGGTCTTGATTCGCTTGACGCTGCTG” it is 4.34 z-score.
As for “CCGATTAACATCAAACCACCCCCTGATGTTAATCGGGTCTTGATTCGCTTGACGCTGCTG”, the figure is 3.66 z-score; as for “CCGATTAACATCAGGGGGTGGAATGATGTTAATCGGGTCTTGATTCGCTTGACGCTGCTG”, 4.75 z-score.
Turning to “CCGATTAACATCACCCCCTCCCCTGATGTTAATCGGGTCTTGATTCGCTTGACGCTGCTG”, the binding signal is 3.78 z-score.
Sequence “CCGATTAACATCAGGGCATGCCCTGATGTTAATCGGGTCTTGATTCGCTTGACGCTGCTG” came in with a binding signal of 1.33 z-score.
As for “CCGATTAACATCAAGGGGGGAACTGATGTTAATCGGGTCTTGATTCGCTTGACGCTGCTG”, the figure is 6.05 z-score.
As for “CCGATTAACATCAGAAGTCCCCCTGATGTTAATCGGGTCTTGATTCGCTTGACGCTGCTG”, the figure is 6.47 z-score; as for “CCGATTAACATCAACTATCCCCCTGATGTTAATCGGGTCTTGATTCGCTTGACGCTGCTG”, 5.03 z-score; as for “CCGATTAACATCAGAGTATCCCCTGATGTTAATCGGGTCTTGATTCGCTTGACGCTGCTG”, 5.44 z-score.
